# Results from ChEMBL document CHEMBL3988442, “University of Dundee, Small-Polar-MMV Screening Library” (2021).
# About 13,000 (27%) of roughly 48,000 compounds showed an effect of 50% or more. Some of the results follow.
# Tested on: Wolbachia pipientis
# Assay: Anti-Wolbachia Cell-Based Screen
# Assay type: functional
# Design: scale not given: in the data most compounds retested in dose-response had high values
# Conditions: 5 µM
row,SMILES,Percent Effect [%]
1,CN1CCN2C[C@@H](CO)[C@H](c3ccccc3)[C@H]2C1,108.7
2,COc1ncccc1CN1C[C@H]2CCN(C(C)C)C[C@H]2C1.O=C(O)C(F)(F)F.O=C(O)C(F)(F)F,108.8
3,CN(C)C(=O)N1CCC2(C1)CN(c1cccnc1)C(=O)CN2C (centres undefined),109.4
4,O=C(O)C(F)(F)F.c1cnc(N2CCOC3(COCCN(Cc4cc[nH]n4)C3)C2)nc1 (centres undefined),-4.382
5,O=C(NCc1cccnc1)C1=NOC2(CCCN(CCO)C2)C1 (centres undefined),6.778
6,COc1ccc(C(=O)C2CCCN(Cc3ccc(C)o3)C2)c(OC)c1 (centres undefined),-6.752
7,CCN1CCCC12CCN(Cc1cccnc1OC)CC2.O=C(O)C(F)(F)F.O=C(O)C(F)(F)F,9.255
8,CN(C)c1ncc2c(n1)C1(CCN(Cc3cccnc3)C1)COC2 (centres undefined),-5.079
9,NCC1(c2cccc(C(F)(F)F)c2)CCCC1,-13.69
10,Cl.Cl.c1ccc(COC[C@@H]2CCC[C@@]23CNCCO3)nc1,92.25
11,CCn1cc(C2=CCN(CCCOc3ccccc3)CC2)cn1,20.1
12,OC[C@H]1CN2CCN(c3ccccn3)C[C@@H]2[C@@H]1c1ccccc1,97.55
13,O=C(O)C(F)(F)F.O=C(O)C(F)(F)F.c1ccc(CO[C@H]2CC[C@H]3[C@H]2OCCN3Cc2nccs2)nc1,-10.71
14,FC1(F)CCNCC12CCN(c1ncccn1)C2 (centres undefined),-1.09
15,O=C(C1CCCC1)N1C[C@@H]2CCNC[C@@H]21,-32.69
16,CN1CCN([C@@H]2CN(C(=O)Cc3ccsc3)[C@@H]3CCCO[C@H]23)CC1.O=C(O)C(F)(F)F.O=C(O)C(F)(F)F,-4.372
17,COCCN1C[C@H]2CCC[C@@H](CNc3ncccn3)[C@H]2C1.O=C(O)C(F)(F)F.O=C(O)C(F)(F)F,1.407
18,Fc1cccnc1N1CCC2(CNCCC2(F)F)C1 (centres undefined),8.279
19,Cc1nc(C2(NCC(=O)NC(=O)Nc3ccccc3)CCCCC2)no1,112.9
20,Cc1ccc(N2C[C@@H]3OCCN(Cc4c(C)noc4C)[C@@H]3C2)nn1,99.73
21,CC(C)CCN1C[C@@H]2OCCN(c3ncc(F)cn3)[C@@H]2C1.O=C(O)C(F)(F)F,92
22,Cc1ccc(N2CC[C@@H]3CN(Cc4c[nH]cn4)C[C@@H]3C2)nn1,-8.039

row,SMILES,Percent Effect [%]
1,Cc1cc(CN2C[C@@H]3CCCO[C@@H]3[C@H](N(C)C(C)C)C2)no1.O=C(O)C(F)(F)F.O=C(O)C(F)(F)F,-6.146
2,O=C1Nc2ccccc2C12CCCN(Cc1ccncc1)C2 (centres undefined),-10.97
3,CN1CC2(CCNCC2)CC1C(=O)NCCCNc1cccnc1 (centres undefined),9.44
4,CN1CCCC(Cc2nccnc2Cl)CC1 (centres undefined),111.8
5,CCC(O)CN1CCN(C(=O)Cc2cc(C)ccc2OC)CC1 (centres undefined),134
6,CN1C(Cn2cccn2)C[C@@H]2CN(Cc3ccccn3)CC[C@@H]21.O=C(O)C(F)(F)F.O=C(O)C(F)(F)F.O=C(O)C(F)(F)F.O=C(O)C(F)(F)F (some centres undefined),100.1
7,CC(C)CN1CCC2(CC(C(=O)NCc3cccnc3)=NO2)C1 (centres undefined),-7.517
8,Cc1ccc(N2C[C@@H]3OCCN(CC4CC4)[C@@H]3C2)nn1.O=C(O)C(F)(F)F,101.4
9,CN(C)C(=O)CN1C[C@@H]2OCCN(c3ncc(F)cn3)[C@@H]2C1,104.1
10,O=C(O)C(F)(F)F.c1cnc(N2CCOCC3(CN(Cc4ccsc4)CCO3)C2)nc1 (centres undefined),-6.179
11,COc1ccc(CC(=O)N2CCN(Cc3ccco3)C[C@H]2C)cc1OC,147.8
12,CN(C)C(=O)CN1CCOCC2(C1)CN(c1ncccn1)CCO2.O=C(O)C(F)(F)F (centres undefined),101.1
13,NC1(c2nc(-c3cccs3)cc(=O)[nH]2)CCCCC1,-5.956
14,Fc1cnc(N2CCCC3(CN(Cc4cccs4)CCO3)C2)nc1.O=C(O)C(F)(F)F (centres undefined),111.6
15,CCN(CCc1ccccc1)Cn1nc(C)c2c(C)onc2c1=O,9.974
16,O=C(O)C(F)(F)F.OCCN1CCOC2(CCCN(c3ncc(F)cn3)C2)C1 (centres undefined),13
17,Cc1cc(N2CCCN3CCC[C@H]3C2)n2nc(C)c(C)c2n1,20.9
18,CC(Cn1cncn1)NCc1csc2c1CCCC2 (centres undefined),-14.34
19,CCNC(=O)CN1CCSC2(CCCCC2)C1,-30.52
20,Cc1cnc(N2CCN(C)c3ncccc3C2)nc1.O=C(O)C(F)(F)F,1.496
21,O=C(O)C(F)(F)F.O=C(O)C(F)(F)F.O=C1CC2(CCN(CC3CC3)C2)CN1c1cccnc1 (centres undefined),7.384
22,CC(Cc1c(F)cccc1F)NC(=O)CSCC(N)=O (centres undefined),-4.817
